Values joined by “and” are separate entries in the source; they are usually repeats but may differ in a detail not shown here. Identical values can stand only once. Counter-ions that a name gives are not always drawn.
Key:
Experiment in all cases: cell viability relative to vehicle control; higher = less cytotoxic
Details in all cases: 10 µM
K562 = test system: K562
Outline: (§1)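 CRISPR-edited SRSF2 P95 mutant and isogenic wild-type clones of four leukaemia lines were screened against Selleck bioactive, kinase and epigenetic probe libraries, with identity-inconsistent compounds removed. Compounds were acoustically dispensed into 384-well plates at a single 10 µM dose, with 2000 cells in 50 µL medium per well. After 48 h, supernatant was removed and CellTiter-Glo luminescence was read. Viability was expressed as percent of the on-plate DMSO vehicle control, analysed in Genedata Screener.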

MARIMO = test system: MARIMO
Outline: as §1

MOLM14 = test system: MOLM14
Outline: as §1

OCI-AML2 = test system: OCI-AML2
Outline: as §1

SMILES | cell viability (K562; SRSF2 genotype: SRSF2 P95H/wt) | cell viability (K562; SRSF2 genotype: SRSF2 wt/wt) [%] | cell viability (MARIMO; SRSF2 genotype: SRSF2 P95H/wt) [%] | cell viability (MARIMO; SRSF2 genotype: SRSF2 wt/wt) [%] | cell viability (MOLM14; SRSF2 genotype: SRSF2 P95H/wt) [%] | cell viability (MOLM14; SRSF2 genotype: SRSF2 wt/wt) [%] | cell viability (OCI-AML2; SRSF2 genotype: P95H/wt) [%] | cell viability (OCI-AML2; SRSF2 genotype: wt/wt) [%]
CC1=C[C@@H]2C(=O)[C@]3(C=C(C)[C@H](O)[C@@]3(O)[C@@H]1O)[C@H](C)C[C@@H]1[C@H]2C1(C)C [20-Deoxyingenol] | 79.4% and 65.6% | 65.1 | 76.2 | 100 | 39.8 | 14.8 | 18.2 | 52
CCNc1nc(Cl)nc(NC(C)C)n1 [Atrazine] | 97.5% and 94.1% | 98.2 | 90.6 | 102 | 93.9 | 97 | 99.1 | 104
Cc1cccc(C)c1NC1=NCCCS1 [Xylazine HCl] | 101% and 85.1% | 82.8 | 85.1 | 96.8 | 90.4 | 91.5 | 89.1 | 93.1
COCC1(CO)C(=O)C2CCN1CC2 (stereo not given) | 35.9% and 43.5% | 63.5 | 65.3 | 57.5 | 9.18 | 3.69 | 14.8 | 15.9
CC[C@]12C=CCN3CC[C@]4(C(=C(C(=O)OC)C1)Nc1ccccc14)[C@@H]32 [Tabersonine hydrochloride] | 18.2% and 28.9% | 32.3 | 13 | 13.8 | 3.62 | 1.08 | 8.35 | 13.7
O=C(/C=C/c1ccccc1)OC[C@H]1O[C@@H](O[C@@H]2OC=C[C@H]3[C@H](O)[C@@H]4O[C@]4(CO)[C@@H]23)[C@H](O)[C@@H](O)[C@@H]1O [Picroside I] | 99.3% and 101% | 105 | 98.8 | 98.7 | 101 | 103 | 104 | 100
CC1C(=O)OC2C(O)C34C5OC(=O)C3(OC3OC(=O)C(O)C34C(C(C)(C)C)C5O)C12O (stereo not given) [Ginkgolide C] | 98.9% and 97.9% | 94.4 | 93.5 | 97.6 | 103 | 103 | 102 | 105
C=CC(=C)C [Isoprene] | 102% and 103% | 105 | 103 | 106 | 95.6 | 108 | 103 | 109
Cc1cc(C(C#N)c2ccc(Cl)cc2)c(Cl)cc1NC(=O)c1cc(I)cc(I)c1O (stereo not given) [Closantel] | 95% and 92.2% | 92.3 | 102 | 108 | 99 | 100 | 92.4 | 110
Nc1ncnc2c1ccn2[C@@H]1O[C@H]([C@H](O)c2ccccc2)[C@@H](O)[C@H]1O | 89.1% and 85% | 79.6 | 83.5 | 95.3 | 77.1 | 89.3 | 79 | 88
O=C(O)C(=O)CBr [Bromopyruvic acid] | 99.8% and 89.6% | 90.3 | 90 | 97.8 | 91.6 | 94.7 | 94.7 | 93.9
CCC(=O)O[C@H]1CC[C@H]2[C@@H]3CC[C@H]4CC(=O)[C@H](C)C[C@]4(C)[C@H]3CC[C@]12C [Drostanolone Propionate] | 85.6% and 88.6% | 79.2 | 72.7 | 44.8 | 77.4 | 83.8 | 63.7 | 57.3
COc1cc2c(cc1O)CC1NCCc3cc(OC)c(O)c-2c31 (stereo not given) [Norisoboldine] | 108% and 103% | 105 | 93.1 | 90.2 | 99.3 | 103 | 103 | 99.1
CC(=O)Nc1ccc(OC[C@](C)(O)C(=O)Nc2ccc([N+](=O)[O-])c(C(F)(F)F)c2)cc1 [Andarine (GTX-007)] | 103% and 99% | 107 | 98.4 | 105 | 106 | 105 | 97.1 | 95.8
C[C@]12CC[C@H]3[C@@H](CCC4=CC(=O)C=C[C@@]43C)[C@@H]1CC[C@@H]2O [Boldenone] | 99.7% and 103% | 110 | 101 | 104 | 105 | 110 | 113 | 111
COC1=C[C@@H]2[C@@H]3Cc4ccc(OC)c(O)c4[C@]2(CCN3C)CC1=O [Sinomenine hydrochloride] | 104% and 105% | 97.9 | 102 | 101 | 98.5 | 101 | 103 | 109
C/C(=C\c1csc(C)n1)[C@@H]1C[C@@H]2O[C@@H]2CCC[C@H](C)[C@H](O)[C@@H](C)C(=O)C(C)(C)[C@@H](O)CC(=O)O1 [Epothilone A] | 22.5% and 33% | 32.5 | 7.48 | 5.2 | 6.35 | 2.31 | 7.11 | 8.21
CC(C)N(CCC(C(N)=O)(c1ccccc1)c1ccccn1)C(C)C (stereo not given) [disopyramide phosphate] | 98.9% and 108% | 106 | 104 | 109 | 104 | 104 | 107 | 96.2
O=c1ccc2c(O)c3ccoc3cc2o1 [Bergaptol] | 108% and 106% | 116 | 105 | 95.6 | 113 | 107 | 106 | 97.5
CCN1C[C@]2(COC)CC[C@H](OC)[C@]34C1[C@H](C[C@H]23)[C@@]1(O)C[C@H](OC)[C@H]2C[C@@H]4[C@@H]1[C@H]2O [Talatisamine] | 110% and 104% | 108 | 104 | 108 | 105 | 106 | 101 | 107

SMILES | cell viability (K562; SRSF2 genotype: SRSF2 P95H/wt) | cell viability (K562; SRSF2 genotype: SRSF2 wt/wt) [%] | cell viability (MARIMO; SRSF2 genotype: SRSF2 P95H/wt) [%] | cell viability (MARIMO; SRSF2 genotype: SRSF2 wt/wt) [%] | cell viability (MOLM14; SRSF2 genotype: SRSF2 P95H/wt) [%] | cell viability (MOLM14; SRSF2 genotype: SRSF2 wt/wt) [%] | cell viability (OCI-AML2; SRSF2 genotype: P95H/wt) [%] | cell viability (OCI-AML2; SRSF2 genotype: wt/wt) [%]
CC(C)(C)[C@]1(O)CC2OC(=O)CC23C(=O)OC2OC(=O)[C@H](O)C231 (stereo not given in full) [Bilobalide] | 108% and 105% | 98 | 96.9 | 116 | 104 | 104 | 98.1 | 109
C[C@@]12C[C@@H](c3ccoc3)OC(=O)[C@@H]1CC[C@]1(C)[C@H]2[C@@H]2C=C[C@@]1(O)C(=O)O2 [Columbin] | 104% and 96.4% | 102 | 99 | 106 | 108 | 100 | 104 | 103
C[C@H]1CC(=O)C[C@@H]2CC[C@H]3[C@@H]4CC[C@H](O)[C@@]4(C)CC[C@@H]3[C@]21C [Mesterolone] | 84.1% and 79.7% | 83 | 71.6 | 82.2 | 79.9 | 84.7 | 75.6 | 80.7
C[C@@H]1CC[C@H]2[C@@H](C)C(=O)O[C@@H]3O[C@@]4(C)CC[C@@H]1[C@]32OO4 [Artemisinin] | 83% and 79.2% | 78.7 | 74.8 | 93.3 | 85.8 | 87.3 | 84.6 | 98.2
CC(C)N(CCNC(=O)CN1CCCC1=O)C(C)C [Pramiracetam] | 96.6% and 106% | 104 | 98.4 | 111 | 107 | 102 | 98.1 | 105
O=Cc1ccccc1 [Benzoic aldehyde] | 98.9% and 98% | 95 | 86.4 | 91.5 | 93 | 92.4 | 85.4 | 88.3
Cn1c(CCCC(=O)O)nc2cc(N(CCCl)CCCl)ccc21 [Bendamustine HCL] | 97.2% and 96.8% | 96.3 | 94.5 | 104 | 86.3 | 97.8 | 66.5 | 83
CC(C)=CCCC(C)(O)C1CCC2(C)C1C(O)CC1C3(C)CCC(O)C(C)(C)C3C(OC3OC(CO)C(O)C(O)C3O)CC12C [20(S)-Ginsenoside Rh1] | 103% and 105% | 101 | 106 | 110 | 102 | 106 | 107 | 115
CC[N+](C)(CC)CCOC(=O)C(O)(c1ccccc1)c1ccccc1 [Methylbenactyzine Bromide] | 95.9% and 96.8% | 100 | 97.7 | 104 | 96.1 | 102 | 97.7 | 91
CC1=C2C(=O)[C@H]3[C@@H](CC=C4C[C@@H](O)CC[C@@]43C)[C@@H]2CC[C@]12O[C@@H]1C[C@H](C)CN[C@H]1[C@H]2C [Jervine] | 91.9% and 81.4% | 85.2 | 89.1 | 98.5 | 91.4 | 101 | 92.7 | 92.4
Cc1c(N[C@@H](c2nnc(-c3ccc(C#N)cc3)o2)[C@H](C)O)ccc(C#N)c1Cl | 87.6% and 86.2% | 100 | 88.4 | 96.5 | 88.9 | 100 | 100 | 102
CCN1CC2(OC(=O)c3ccccc3NC(C)=O)CCC(OC)C34C1C(CC23)C1(O)CC(OC)C2CC4C1(O)C2OC (stereo not given) [Lappaconitine] | 99.3% and 109% | 100 | 108 | 103 | 103 | 105 | 111 | 91.9
NCC(CC(=O)O)c1ccccc1 (stereo not given) [Phenibut] | 105% and 102% | 102 | 102 | 109 | 108 | 104 | 96.7 | 116
C=C1CC[C@H]2[C@@H](C=C(C)C(=O)[C@@]3(O)C[C@H](C)[C@H](O)[C@@H]3[C@H]1O)C2(C)C [Lathyrol] | 94.9% and 95.9% | 96.9 | 92.5 | 102 | 97.1 | 96.8 | 105 | 99
CC1=C(O)C(=O)C=C2C1=CC=C1[C@@]2(C)CC[C@@]2(C)[C@@H]3C[C@](C)(C(=O)O)CC[C@]3(C)CC[C@]12C [Celastrol] | 0.95% and 0.55% | 0.65 | 0.44 | 0.52 | 0.47 | 0.51 | 0.35 | 0.44
CC(=O)OCC1=C(C(=O)O)N2C(=O)C(N)C2SC1 (stereo not given) [7-Aminocephalosporanic acid] | 107% and 103% | 102 | 101 | 108 | 111 | 107 | 109 | 110
C=CC[C@]1(O)CC[C@H]2[C@@H]3CCC4=CC(=O)CCC4=C3C=C[C@@]21C [Altrenogest] | 92.6% and 98.1% | 97.5 | 99.9 | 102 | 99.8 | 107 | 109 | 96.9
O=C1CCC[C@@H]2[C@H]3CCCN4CCC[C@H](CN12)[C@@H]34 [Sophoridine] | 104% and 100% | 105 | 108 | 113 | 103 | 108 | 100 | 101
CCNC(=O)C[C@@H]1N=C(c2ccc(Cl)cc2)c2cc(OC)ccc2-n2c(C)nnc21 | 72.5% and 71.1% | 73.3 | 38.9 | 41.3 | 30 | 28.7 | 24.7 | 37.5
CC(C)c1ccc2c(c1O)CC[C@H]1C3=C(CC[C@]21C)C(=O)OC3 [Triptophenolide] | 70.5% and 80.3% | 79.5 | 70.3 | 62.5 | 99.4 | 92 | 49 | 61.7
